This is part of a sample that, as a whole, favours compounds with a hit. Of some 83,000 tested, about 20% had one in any assay.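 Results are percent growth after 48 hours of single-concentration exposure. 100 means growth as in untreated cells, lower positive values show inhibition; negative values down to -100 show cell death.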 Activity calls are given as the source filed them.
The compounds below were run on NCI-H23 lung (assay: NCI-60 one-dose screen, 48 h (100 = growth as untreated, 0 = no growth, -100 = all killed)). Conditions: 10 µM unless noted.
Procedure: Growth inhibition of the NCI-H23 human Non-Small Cell Lung tumor cell line is measured as a screen for anti-cancer activity. Cells are grown in 96 well plates and exposed to the test compound for 48 hours. Compounds are tested at a single concentration, which is 10^-5 M for most compounds. The reported endpoint is percent growth (GI% or GIPRCNT), where numbers from 0 - 100% represent growth inhibition, and numbers from -100% - 0 represent cell death. For example, a value of 40 represents 60% growth inhibition. A value of 0 means no net growth occurred over the course of the experiment. A value of -40 indicates 40% of cells at the beginning of the experiment died by the end of the experiment. A value of -100 means all cells are dead at the end of the experiment.
NCI-60 Human Tumor Cell Lines Screen was performed using the standard one-dose NCI protocol, which is described in more detail at https://dtp.cancer.gov/discovery_development/nci-60/default.htm.
Compounds with GIPRCNT values below 10 were considered active. Activity score was based on GIPRCNT using the following formula: […]
Score is 0 for GIPRCNT values of 100 or above, 50 for GIPRCNT values of 0, and 100 for GIPRCNT values of -100.
Cc1cnc(/C=C/C(=O)O)cc1-c1cc2c(cc1C)C(C)(C)CCC2(C)C was tested, and the growth was 79.2% (inactive).
For CCCCCCCCOC(=O)CCN1CC1, the growth was 111% (inactive).
With CCC1CC(O)c2c(O)c3c(c(O)c2C1O)C(=O)c1cccc(O)c1C3=O (stereo not given) (tested in a mixture with another compound) the growth was -75.9% (active).
COc1ccc(/C=C\c2cc(OC)c(OC)c(OC)c2)cc1OCC(=O)Nc1nc2ccc(OC(F)(F)F)cc2s1 was tested, and the growth was 35.6% (inactive).
With COc1cc(/C=C\c2cc(OC)c(OC)c(OC)c2)cc(N/C=C\C(=O)c2cc(OC)c(OC)c(OC)c2)c1OC the growth was 29.6% (inactive).
In the case of COc1cccc2c1c(C(=O)C(=O)Nc1cc(C)no1)cn2Cc1ccc(F)cc1, the growth is reported as 78.8% (inactive).
In the case of Cc1cc(N(CCCl)CCCl)ccc1C=Nc1ccc(-c2csc(Cc3ccccc3)n2)cc1, the growth is reported as 59.1% (inactive).
With O=C(c1cccc(O)c1O)c1cn(Cc2ccc(F)cc2)c2cccc(O)c12 the growth was 47.8% (inactive).
N/C(=N\N=C\c1ccc(-c2ccccc2)cc1)N[N+](=O)[O-] was tested, and the growth was 41% (inactive).
In the case of C[C@]12CC[C@H]3[C@@H](CC4SC(N)=NC45C/C(=N/NC(N)=O)CC[C@]35C)[C@@H]1CCC2=O (stereo not given in full), the growth is reported as -44.3% (active).
COC(=O)[C@@H](C)C[C@H](Cc1ccccc1)NC(=O)c1nc([C@@H](C[C@H](C(C)C)N(C)C(=O)[C@@H](NC(=O)[C@H]2CCCCN2C)C(C)C)OC(C)=O)sc1C was tested, and the growth was 35% (inactive).
For O=C(Nc1ccncc1F)c1cn(CC2CC2)c2ccccc12, the growth was 101% (inactive).
With COC(=O)[C@@H](C)C[C@H](Cc1ccccc1)NC(=O)c1csc([C@@H](C[C@H](C(C)C)N(C)C(=O)[C@@H](NC(=O)[C@H]2CCCCN2C)C2CC2)OC(C)=O)n1 the growth was 22% (inactive).
For CC[CH2][Sn]([Cl])([Cl])[CH2]CC, the growth was 76.9% (inactive).
For N#C[Se]Cc1cc(-c2ccccc2)n(-c2ccc(S(N)(=O)=O)cc2)n1, the growth was -18% (active).
CNC(=O)Oc1ccc(N(C)C)cc1C(C)C was tested, and the growth was 103% (inactive).
In the case of COC(=O)[C@@H](C)C[C@H](Cc1ccccc1)NC(=O)c1csc([C@@H](C[C@H](C(C)C)N(C)C(=O)C2(NC(=O)[C@H]3CCCCN3C)CC2)OC(C)=O)n1, the growth is reported as 15.7% (inactive).
With C[C@]12CC[C@H]3[C@@H](CC[C@]4(O)C[C@@H](O[C@@H]5O[C@H](CO)[C@@H](O[C@@H]6OC[C@@H](O)[C@H](O)[C@H]6O)[C@H](O)[C@H]5O)CC[C@]34C=O)[C@@]1(O)CC[C@@H]2C1=CC(=O)OC1 the growth was -37.1% (active).
For COc1ccc(C2=N[C@@H](Cc3ccccc3)C(=O)Nc3ccsc32)cc1, the growth was 53.7% (inactive).
With Fc1c[c-]c(-c2ccccn2)c(F)c1.[CH3-].[Pt+2].c1ccc([PH+](c2ccccc2)c2ccccn2)cc1 the growth was 0.331% (active).
With CC(C)(C)C(=O)OCOP(=O)(NCc1ccccc1)C1CCCN(O)C1=O (stereo not given) the growth was 49.1% (inactive).
For CCCCCCCCCCCCNC(c1ccccc1)C(O)c1ccccc1 (stereo not given), the growth was 78.7% (inactive).
In the case of CC[C@H](C)[C@H](NC(=O)C12CC(NC(C)=O)(C1)C2)C(=O)N(C)[C@H](C[C@@H](OC(C)=O)c1nc(C(=O)N[C@@H](Cc2ccccc2)C[C@H](C)C(=O)OC)cs1)C(C)C, the growth is reported as 30.9% (inactive).
CC(C)[C@@H]1NC(=O)[C@]2(C)CSC(=N2)c2csc(n2)CNC(=O)C[C@@H](/C=C/CCS)OC1=O was tested, and the growth was 8.6% (active).
In the case of COP(=S)(N1CC1)N1CC1, the growth is reported as 101% (inactive).
With COC(=O)[C@@H](C)C[C@H](Cc1ccccc1)NC(=O)c1nc([C@@H](C[C@H](C(C)C)N(C)C(=O)[C@@H](NC(=O)[C@H]2C[C@H](O)CCN2C)C(C)C)OC(C)=O)sc1C(C)C the growth was 23.8% (inactive).
For CC(=O)O[C@H]1C(=O)[C@@]2(C)[C@H]([C@H](OC(=O)c3ccccc3)[C@]3(O)C[C@H](OC(=O)[C@H](OC(=O)OCC4COC(C)(C)O4)[C@@H](NC(=O)c4ccccc4)c4ccccc4)C(C)=C1C3(C)C)[C@]1(OC(C)=O)CO[C@@H]1C[C@@H]2O (stereo not given in full), the growth was 37.8% (inactive).
With CC(C)OC(=O)[C@H](C)NP(=O)(Oc1ccccc1)C1CCCN(O)C1=O (stereo not given in full) the growth was 89.6% (inactive).
With CC(=O)OC1CCC2C3CCC4=C/C(=N/OC(=O)c5ccc(N(CCCl)CCCl)cc5)CCC4(C)C3CC(C)C12 (stereo not given) the growth was 69.7% (inactive).
CC(=O)O[C@H]1CC[C@]2(C)[C@H]3CC[C@]4(C)[C@@H](OC(C)=O)CC[C@H]4[C@@H]3[C@@H](C)[C@]2(O)C1 was tested, and the growth was 111% (inactive).
With O=C(CCCCCCC(=O)Nc1ccc(N(CCCl)CCCl)cc1)NO the growth was 29.2% (inactive).
In the case of COC(=O)[C@@H](C)C[C@H](Cc1ccccc1)NC(=O)c1csc([C@@H](C[C@H](C(C)C)N(C)C(=O)[C@@H](NC(=O)[C@H]2CCCCN2C)C(C)C)OC(C)=O)n1, the growth is reported as 23.7% (inactive).
For O=C1C(Cl)=C(N2CCOCC2)C(=O)c2ccccc21, the growth was 85.2% (inactive).
In the case of CCOc1ccccc1C(=O)OCC(Cl)(Cl)Cl, the growth is reported as 102% (inactive).
For CC1=C(O)[C@@](C)(CCCCC[C@H](C)CCCCc2ccc(O)cc2)OOC1=O, the growth was 85.2% (inactive).
With O=C1C2C(C(=O)[N]1[Hg][c]1ccccc1)C1(Cl)C(Cl)=C(Cl)C2(Cl)C1(Cl)Cl (stereo not given) the growth was -8.01% (active).
COC(=O)[C@@H](C)C[C@H](Cc1ccccc1)NC(=O)c1cccc([C@@H](C[C@H](C(C)C)N(C)C(=O)[C@@H](NC(=O)[C@H]2CCCCN2C)C(C)C)OC(C)=O)n1 was tested, and the growth was 38.9% (inactive).
In the case of CCOC(=O)CCN(C)C1=Nc2ccc(Cl)cc2C(c2ccccc2)=[N+]([O-])C1, the growth is reported as 101% (inactive).
In the case of COc1cc(/C=N/C2=C(C#N)C(c3ccco3)c3c(c4cc(C)ccc4oc3=O)O2)cc(OC)c1OC (stereo not given), the growth is reported as 95.1% (inactive).
In the case of CC(=O)OC1CCC2(C)C(CCC3C2CC(=O)C2(C)C3CC(Sc3ccc(N(CCCl)CCCl)cc3)C2C(C)=O)C1 (stereo not given), the growth is reported as 97.3% (inactive).

Reference: PubChem BioAssay (NCI)
